# TrxR1 substrate = rat thioredoxin reductase 1 substrate activity; AID 588456; hit rate 0.01% among 390,000; Potency, µM (series often up to 114 µM), inactives show top-dose activity change, negative = substrate turnover; purified TrxR1 substrate turnover, NADPH consumption readout; O89049; note: % is set by controls: 0 for no effect and ±100 for the full control effect; nearly all actives have a fitted effect of over 50% in size
# Target sequence (O89049 whole entry, looked up): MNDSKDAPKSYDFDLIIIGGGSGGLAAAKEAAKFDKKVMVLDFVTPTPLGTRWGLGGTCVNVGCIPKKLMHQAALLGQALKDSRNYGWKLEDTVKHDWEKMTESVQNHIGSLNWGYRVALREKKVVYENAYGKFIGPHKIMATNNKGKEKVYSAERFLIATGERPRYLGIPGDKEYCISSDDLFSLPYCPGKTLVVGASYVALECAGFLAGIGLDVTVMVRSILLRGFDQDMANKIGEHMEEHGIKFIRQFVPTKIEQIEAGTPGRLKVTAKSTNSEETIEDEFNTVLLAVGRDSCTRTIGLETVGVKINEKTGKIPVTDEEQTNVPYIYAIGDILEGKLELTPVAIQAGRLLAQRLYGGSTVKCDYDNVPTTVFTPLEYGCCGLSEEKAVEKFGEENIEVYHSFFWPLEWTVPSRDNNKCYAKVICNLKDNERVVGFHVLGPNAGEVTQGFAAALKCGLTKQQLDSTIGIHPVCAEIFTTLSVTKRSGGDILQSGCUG
#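 Rat TrxR1, dispensed at 90 nM, was prereduced with 400 uM NADPH (final) for 5 min at ~22 deg C, then incubated with compound 15 min before 400 uM selenite. A first-read NADPH fluorescence drop versus no-compound background flagged substrates.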
# GALK inhibitor = galactokinase (human) inhibition. Purified GALK, Kinase-Glo residual ATP luminescence. Potency, µM (series often up to 57.5 µM), without a hit: at the highest dose activity change, negative = inhibition, usual class: inhibitors. hit rate 0.007% among 270,000. AID 1868; note: % is set by controls: 0 for no effect and ±100 for the full control effect
#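 ATP-depletion format; final 35 uM ATP, 100 uM D-galactose, 5 nM enzyme; pH 8.0 HEPES/Mg2+ buffer; 60 min RT; luminescence read 10 min after detection reagent.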
# Nrf2 block = blocks Nrf2 signaling; AID 504444; hit rate 2.1% among 360,000; A549 ARE-Fluc reporter, luciferase luminescence, 18-24 h; Potency, µM (highest dose often 46 µM), for the others: at the top dose activity change, negative = inhibition, usual class: inhibitors; note: % is set by controls: 0 for no effect and ±100 for the full control effect; nearly all actives have a fitted effect of over 60% in size
#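 Reporter: ARE-Fluc in A549. Exposure: 18-24 h, 37 °C, 5% CO2, 5% FBS OPTI-MEM. Readouts: fluorescent cytotoxicity (CellTiter-Fluor), then luminescent Nrf2 signal after BugLite.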
# Nrf2 activator = activators of Nrf2 (ARE) signaling; AREc32 ARE-luciferase reporter (MCF7-derived line), luminescence, 24 h; Potency, µM (series often up to 46.1 µM), without a hit: at the highest dose activation, actives largely listed as activators; hit rate 0.31% among 410,000; note: % of control where 0% means no effect; nearly all actives have a fitted effect of over 65% in size
#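 Luciferase luminescence (Steady-Glo, 30 min at room temperature) served as the read-out of ARE activation in AREc32 cells treated with compounds for 24 hr at 37 deg C.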
# A549 viability = A549 cytotoxicity, counter-screen for Nrf2 inhibitors. A549 ARE-Fluc cells, CellTiter-Fluor viability, 18-24 h. AID 504648. hit rate 0.16% among 390,000. Potency, µM (doses to about 46 µM), without a hit: at the highest dose activity change, negative = cytotoxicity, usual class: inhibitors; note: % is set by controls: 0 for no effect and ±100 for the full control effect
#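 Cytotoxicity counterscreen: CellTiter-Fluor fluorescence was measured in A549 ARE_Fluc cells after 18-24 h of compound exposure in a concentration series. The subsequent BugLite luminescent read reports ARE-luciferase activity.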
# rTrxR1 inhibitor = rat TrxR1 inhibition. O89049. recombinant rTrxR1, NADPH fluorescence consumption, selenite substrate. Potency, µM (doses to about 114 µM), without a hit: top-dose activity change, negative = inhibition, hits mostly inhibitors. hit rate 1% among 390,000; note: % is set by controls: 0 for no effect and ±100 for the full control effect; nearly all actives have a fitted effect of over 65% in size
#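 Rat TrxR1 (90 nM in the dispensed reagent) was pre-reduced with 400 uM NADPH for 5 min at room temperature, then incubated with compound for 15 min. After 400 uM selenite was added, NADPH fluorescence (Ex 340/Em 450 nm) was followed for 8 min.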
# * hit, by the source's call; ? = inconclusive; / = no result given; [ ] = another dose, or the depositor's remark. This is a sample that favours compounds with a hit; in the whole collection about 3% have one here. Calls come from the whole dose curve; as a rule, active = well fitted curve in the direction sought with a large enough effect; inconclusive = small, poorly fitted or top-dose-only effect, or another doubt; inactive = no such curve, though single readings can be large; an effect the other way counts as inactive or inconclusive. Potency is the fitted concentration of half-maximal effect.
SMILES,TrxR1 substrate,GALK inhibitor,Nrf2 block,Nrf2 activator,A549 viability,rTrxR1 inhibitor
Cc1ccc(S(=O)(=O)NC2OC(=O)C(Cl)=C2Cl)cc1 (stereo not given),-2%,-1%,10%,3%,-5%,10µM*
CCN1/C(=C\C(=S)Nc2ccccc2)Sc2ccccc21,-6%[57.1 µM],-1%,?,2%,?,17%[57.1 µM]
CSc1ccccc1OCc1cc(C(=O)N(C)Cc2ccc(C)o2)no1,1%,-2%,8%,0%,-2%,35µM*
CCCSc1ccc([C@H]2N[C@@](C)(C(=O)OC)[C@H]3C(=O)N(C)C(=O)[C@@H]23)cc1,2%[57.1 µM],/,-28%,0%,0%,4%[57.1 µM]
NC(=O)CSc1oc(-c2ccco2)nc1S(=O)(=O)c1ccccc1,4%,3%,-20%,0%,-4%,40µM*
CCOC(=O)N(C)OC(=O)Nc1ccc(Cl)c(Cl)c1,7%[57.1 µM],6%,8%,0%,14%,16µM*
Cc1nc(N2CCOCC2)c2c(C(=O)N3CCN(c4ccc(Cl)cc4)CC3)c(C)oc2n1,-8%,/,5%,1%,10%,8%
CN(C(=O)c1ccncc1)c1nnc(-c2ccccn2)s1,19%,-1%,?,0%,-2%,?
O=C(Nc1cccc2cccnc12)c1ccccc1,11%[0.457 µM],/,?,/,0%,13%
O=C(Cc1csc(-c2cccc(Cl)c2)n1)Nc1cccc(S(=O)(=O)NC2=NCCC2)c1,-3%,/,23µM*,0%,-4%,3%
Cc1c(Cl)ccc2sc(NC(=O)c3ccc(S(=O)(=O)N4CCCc5ccccc54)cc3)nc12,1%[57.1 µM],/,/,0%,-10%,14%[57.1 µM]
Cc1sc2ncnc(N3CCC(C(=O)Nc4cc(S(C)(=O)=O)ccc4Cl)CC3)c2c1C,3%[57.1 µM],/,18µM*,0%,-12%,9%[57.1 µM]
CCc1nc(N)c(C#N)c(-c2ccc(F)cc2)c1C,-3%,0%,?,-1%,3%,-6%
Cc1cccc(NC(=O)CCc2nc3sc4c(c3c(=O)[nH]2)CCCC4)c1,-4%,/,8%,0%,0%,4%
CC(=O)Nc1ccc(NC(=S)NC(=O)c2ccc(-c3ccccc3)cc2)cc1,8%,/,-23%,-1%,-3%,14%
COc1ccc(N2CCN(C(=O)c3cc(NS(=O)(=O)c4ccc(F)cc4)ccn3)CC2)cc1,-3%,/,-15%,0%,-6%,11%
Cc1ccc(OCc2nc3ccccc3n2CCOc2ccc(Cl)cc2)cc1,-6%,/,?,1%,-10%,0%
Cc1cc(C)c(C(=O)/C=C/c2ccc(C(C)C)cc2)c(=O)[nH]1,-9%,-5%,18µM*,-1%,-19%,-18%
CCN(CC)S(=O)(=O)c1ccc(NC2CCCc3ccccc32)nc1 (stereo not given),1%,-5%,15µM*,1%,-13%,11%
CC(=O)N1CCN(c2ccnc3cc(Cl)ccc23)CC1,5%,1%,?,0%,2%,17%
COc1cc(Nc2nc3c(S(=O)(=O)c4ccccc4)nnn3c3ccc(Cl)cc23)cc(OC)c1,-3%,/,?,2%,2%,5%
O=C(Nc1ccc(Cn2cccn2)cc1)c1ccc(COc2ccccc2Br)cc1,-6%,-2%,9.2µM*,1%,?,-21%
Oc1ccc2ccccc2c1/C=N/Nc1nnc(-c2ncc[nH]2)c2ccccc12,-8%,0%,5.2µM*,-1%,/,-11%
CCOc1ccccc1NC(=O)CCC(=O)Nc1ccccc1OCC,3%,0%,-27%,0%,-15%,12%
O=C(COC(=O)/C=C/c1ccccc1[N+](=O)[O-])Nc1ccc(OC(F)F)cc1,-10%,-4%,7%,1%,-4%,8%[0.457 µM]
SMILES,TrxR1 substrate,GALK inhibitor,Nrf2 block,Nrf2 activator,A549 viability,rTrxR1 inhibitor
CCC(C)(CCN1CCOCC1)N(Cc1cc2ccccc2n(C)c1=O)C(=O)C1CCCCC1 (stereo not given),/,/,7%,/,-15%,/
CCOC(=O)C(=Cc1cc(=O)c(OC)co1)C(=O)OCC,2%,/,9.2µM*,-3%,15µM*,3.5µM*
Cc1cc(C)c(C)c(S(=O)(=O)NCc2ccncc2)c1C,-2%[57.1 µM],5%,13µM*,0%,-18%,1%[57.1 µM]
CCC(NC(=O)Nc1nnc(C(F)(F)F)s1)(C(F)(F)F)C(F)(F)F,11%[57.1 µM],-2%,3.7µM*,0%,7.3µM*,-5%[57.1 µM]
CCCCNC(=O)CSc1nc2ccccc2nc1Cc1ccc(Cl)cc1,-7%[57.1 µM],/,/,0%,1%,-6%[57.1 µM]
O=[N+]([O-])c1ccc(/C=C2\CCC(C3=CCCC3)=C2N2CCOCC2)cc1,-10%,2%,-11%,?,-7%,40µM*
CCn1nc(C)cc1-c1nnc(Sc2ncc([N+](=O)[O-])s2)n1C,-10%,-3%,-7%,-4%,?,0.35µM*
CCN(CC)CCNC(=O)CSc1nc2nc(C)c(Cc3ccccc3)c(C)n2n1,5%,/,-2%[9.27 µM],0%,0%,24%
Nc1nonc1C(=O)NCCNc1ncccc1[N+](=O)[O-],-3%,0%,18µM*,2%,?,19%[57.1 µM]
CCc1ccc(C=O)cc1,-10%,/,/,/,/,-7%
O=C(c1ccc(Nc2nc3ccccc3n3nnnc23)cc1)N1CCN(c2cccc(C(F)(F)F)c2)CC1,25%,/,?,0%,4%,71µM*
OCc1nc2ccccc2n1Cc1ccc(Cl)cc1,7%,6%,-20%,2%,4%,16%[57.1 µM]
COc1ccc(C=NNC(=S)NN=Cc2ccc(OC)c(OC)c2)cc1OC,-3%[57.1 µM],/,15µM*,12%,4%,1%[2.29 µM]
COc1cc(NC(=O)c2ccccc2)c(OC)cc1Cl,-14%,-2%,-4%,16%,-1%,-12%
CC(=O)OCC(=O)[C@@]1(OC(C)=O)[C@@H](C)C[C@H]2[C@@H]3C[C@H](F)C4=CC(=O)C=C[C@]4(C)[C@@]3(F)[C@@H](O)C[C@@]21C,-3%,0%,0.0092µM*,2%,5%,12%
CCn1cc(C(=O)N2CCN(c3cc(C)ccc3C)CC2)c(=O)c2cc(S(=O)(=O)N3CCOCC3)ccc21,2%,/,-10%,-1%,2%,17%
Cc1ccc(-n2c3nc(=O)[nH]c(=O)c-3cc3cc([N+](=O)[O-])ccc32)cc1C,-3%[57.1 µM],-15%,15µM*,3%,?,8%[57.1 µM]
COc1ccc(NC(=O)CSc2nnc(NC(=O)Nc3ccccc3)s2)c(OC)c1,5%[57.1 µM],/,/,-1%,0%,16%[57.1 µM]
Cc1ccc(-c2cc(C(=O)NCCc3ccccc3)c3c(-c4ccc(C)cc4)[nH]nc3n2)cc1,11%[57.1 µM],/,?,9%,?,18%[57.1 µM]
c1csc(C2=Nn3c(nnc3-c3ccncc3)SC2)c1,-2%,0%,16µM*,3%,-4%,5%
COC(=O)[C@H](C)NC(=O)Nc1ccc(S(N)(=O)=O)cc1,0%,3%,-5%,0%,3%,22%
COc1cc(NC(=O)CSc2ccc(-c3ccccn3)nn2)cc(OC)c1,0%,6%,?,0%,-26%,6%
COc1cccc(NC(=O)c2cccc3c(=O)c4c([nH]c23)CCCC4)c1,-7%,/,-2%,2%,15%,4%
CCOc1ccc(N(CC(=O)Nc2cccc(OC)c2)S(=O)(=O)c2c(C)noc2C)cc1,1%,0%,?,0%,-10%,25%
